Screening results (PubChem BioAssay)
S-ASM inh – Inhibitors of Secretory Acid Sphingomyelinase (S-ASM): qHTS; AID 504937, 2011; Sphingomyelin phosphodiesterase (Homo sapiens), P17405; placental ASM, HMU-PC fluorogenic substrate, 60 min; 340,000 tested, 0.006% active; Potency, µM (titrated, usually from 57.5 µM), without a hit: at the top dose activity change, negative = inhibition, usual class: inhibitors; note: potency is the fitted concentration of half-maximal effect
Target sequence (P17405 47-631 limits assumed): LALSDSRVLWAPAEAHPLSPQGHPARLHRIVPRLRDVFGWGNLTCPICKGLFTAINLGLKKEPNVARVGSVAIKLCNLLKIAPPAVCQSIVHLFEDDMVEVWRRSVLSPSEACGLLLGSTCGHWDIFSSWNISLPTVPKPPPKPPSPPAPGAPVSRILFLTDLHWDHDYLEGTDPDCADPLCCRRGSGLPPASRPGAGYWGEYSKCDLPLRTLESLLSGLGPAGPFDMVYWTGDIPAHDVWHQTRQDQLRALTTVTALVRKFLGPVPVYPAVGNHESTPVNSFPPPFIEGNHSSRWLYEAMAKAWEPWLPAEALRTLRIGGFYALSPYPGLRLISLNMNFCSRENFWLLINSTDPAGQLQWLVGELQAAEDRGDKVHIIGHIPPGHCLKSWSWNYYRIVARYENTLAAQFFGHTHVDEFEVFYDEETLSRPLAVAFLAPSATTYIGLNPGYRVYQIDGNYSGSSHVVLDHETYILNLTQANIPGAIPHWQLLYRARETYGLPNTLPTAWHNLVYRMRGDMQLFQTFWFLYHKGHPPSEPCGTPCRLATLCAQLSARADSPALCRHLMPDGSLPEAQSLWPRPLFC
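Human placenta-derived ASM preincubated with compound 10 min at room temperature, then reacted with 9 uM (final) fluorogenic HMU-PC substrate for 60 min at 37 C. Stop solution raises pH to 10; fluorescence read at Ex 386/Em 447 nm.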
KB-3-1 tox – qHTS assay for MDR1-selective chemotherapeutics: Primary screen using the parental adenocarcinoma cell KB-3-1 | Potency, µM (top dose mostly 46.1 µM), hits mostly cytotoxic | 400,000 tested, 1.4% active | KB-3-1 viability, CellTiter-Glo ATP luminescence, 72 h | AID 1347075, 2019; note: potency is the fitted concentration of half-maximal effect; % is set by controls: 0 for no effect and ±100 for the full control effect; nearly all actives have a fitted effect of over 60% in size
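Parental KB-3-1 adenocarcinoma cells in phenol-red-free DMEM with 10% FBS were pin-treated with compounds at several concentrations, incubated 72 h at 37 °C, and viability read by CellTiter-Glo luminescence; concentration-effect curves were fitted after normalization.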
SW480 rereplic – A quantitative high throughput screen for small molecules that induce DNA re-replication in SW480 colon adenocarcinoma cells; SW480 DNA re-replication, Hoechst DNA content imaging, 48 h; Potency, µM (doses to about 46.1 µM), inactives show at the highest dose re-replication activation, actives largely listed as activators; 340,000 tested, 1.8% active; AID 624297, 2012; note: potency is the fitted concentration of half-maximal effect; % of control where 0% means no effect; nearly all actives have a fitted effect of over 55% in size
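250 cells/well; 23 nL cpd via pin tool; 48 hr, 37 C, 5% CO2; Hoechst 40 min; imager read of total nuclear intensity, ex 405/em 500-530 nm.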
KB-V1 MDR tox – qHTS assay for MDR1-selective chemotherapeutics: Primary screen using the drug-selected MDR subline cells KB-V1; Potency, µM (series often up to 46.1 µM), most hits filed as cytotoxic; KB-V1 MDR cells viability, CellTiter-Glo, 72 h; 400,000 tested, 3.4% active; AID 1347076, 2019; note: potency is the fitted concentration of half-maximal effect; % is set by controls: 0 for no effect and ±100 for the full control effect; nearly all actives have a fitted effect of over 60% in size
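Potencies derive from concentration-effect curves fitted to normalized luminescence (CellTiter-Glo) of KB-V1 cells treated for 72 h at 37 degrees C in phenol-red-free DMEM containing 10% FBS.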
MCF10A rerep – A quantitative high throughput screen for small molecules that induce DNA re-replication in MCF 10a normal breast cells | Potency, µM (highest dose often 46.1 µM), for the others: top-dose activity, positive = re-replication, actives largely listed as activators | 350,000 tested, 2.9% active | MCF 10A DNA re-replication, Hoechst nuclear intensity, 48 h; note: potency is the fitted concentration of half-maximal effect; % of control where 0% means no effect; nearly all actives have a fitted effect of over 50% in size
Giardia kill – Small Molecules that selectively kill Giardia lamblia: qHTS; Giardia lamblia trophozoite viability; activity change, % at 7.66 µM, hits read low; 340,000 tested, 0.15% active; AID 540267, 2011; in the data active = activity change below about -80%; inconclusive = between about -30% and that limit;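 note: parasites exposed to compound for two days anaerobically before the ATP read; % is set by controls: 0 for no effect and ±100 for the full control effect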
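Luminescent ATP signal served as the viability read-out, measured 15-30 min after adding ATP detection reagent to trophozoites that had been incubated with compounds for 48 hrs at 37 deg C anaerobically at 100 cells/well.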
Starred values were filed as active, the others as inactive; i = inactive; ? = inconclusive; / = not tested or not shown; ! = not active in a repeat; [ ] = remark or other dose. Shown are actives, neighbours in structure and some others; about 6.9% of the full set was active somewhere. Unless noted, calls come from the whole dose curve; as a rule, active = well fitted curve in the direction sought with a large enough effect; inconclusive = small, poorly fitted or top-dose-only effect, or another doubt; inactive = no such curve, though single readings can be large; an effect the other way counts as inactive or inconclusive.

SMILES | S-ASM inh | KB-3-1 tox | SW480 rereplic | KB-V1 MDR tox | MCF10A rerep | Giardia kill
c1ccc(CNc2nc(-c3ccccc3)nc3ccccc23)cc1 | -18% | i | 1% | ? | 9% | 9
COc1ccccc1NC(=S)N1CC(C)OC(C)C1 (configuration not stated) | 2% | i | -144% | i | 3% | 24
Cc1occc1C(=O)N/N=C/c1ccc(-c2ccccc2)cc1 | -7% | 21µM* | 18% | 13µM* | 14% | 11
COc1cccc(CCNC(=O)c2c(O)nc3c(C)cccn3c2=O)c1 | / | i | / | ? | / | /
COc1cc(OC)cc(C(=O)c2c(C)c(C#N)c3ccccn23)c1 | -4% | 5.2µM* | 10µM* | ? | ? | -13
CCCCCCCN(C(=O)CCl)c1cccc(C)c1 | 0% | i | 2.1µM* | i | ? | 7
CC(C)NC(=O)CCSc1nc(-c2ccc3c(c2)OCO3)cc(C(F)(F)F)n1 | / | i | / | ? | / | /
COc1ccc(-c2cc(C(=O)N3CCN(c4ncccn4)CC3)c3ccccc3n2)cc1OC | 58% | i | 8.2µM* | i | 29% | -15
O=C(Nc1ccc([N+](=O)[O-])cc1Cl)c1cc(Br)ccc1O | / | 2.3µM* | / | 1.8µM* | / | ?
Fc1ccc(CSc2nnc(-c3cnccn3)n2Cc2ccco2)cc1 | -1% | i | -2% | i | 3% | -1
COc1ccc(OC)c(N2CC(O)=C(c3nc4ccccc4s3)C2=N)c1 | -16% | i | 2% | i | 16% | -2
Cn1c(CCN2CCOCC2)nc2cc(NC(=O)COc3ccccc3)ccc21 | 6% | i | -6% | i | 2% | -4
Cc1ccc(NC(=O)CSc2ccccc2NC(=O)c2ccccc2)cc1Cl | -2% | i | 5% | ? | 21µM* | -22
O=C(CSc1nc2c(cnn2-c2ccc(F)cc2)c(=O)[nH]1)Nc1ccc(Br)cc1 | / | i | / | i | / | /
C=CCNc1ncnc2c1ncn2[C@H]1CN(CCN2CCOCC2)C[C@@H](CO)O1 | / | i | / | i | / | /
Cc1cc(C(=O)CCl)c(C)n1-c1cccc([N+](=O)[O-])c1 | 3% | 16µM* | ? | 23µM* | ? | -3
Cc1ccc(NC(=S)NNC(=S)Nc2ccc(C)cc2C)cc1 | -7% | 1µM* | 26% | 4.6µM* | 21% | 2
c1ccc(-c2nnc3sc(-c4ccncc4)nn23)cc1 | 5% | i | 1% | i | 20% | -6
CCN(CC)CCn1c2ccccc2c2cnc(N=CN(C)C)c(C#N)c21 | 19% | ? | 5% | ? | 21µM* | 14
CCCNC(=O)c1c(N)n(-c2cc(OC)cc(OC)c2)c2nc3ccccc3nc12 | i | i | 9.2µM* | i | 16µM* | -8
CCOc1ccc(N2C(=O)CC(NC3CCN(C(=O)c4ccc(F)cc4)CC3)C2=O)cc1 (configuration not stated) | -3% | / | 0% | / | 0% | 18
CC(NC(=O)COC(=O)c1cc(NS(=O)(=O)c2ccc(Cl)c([N+](=O)[O-])c2)ccc1O)C1CC2CCC1C2 (configuration not stated) | -10% | i | 9.2µM* | i | 6.5µM* | 9
CN(C)S(=O)(=O)c1cccc(NC(=S)N/N=C/C(c2ccccc2)c2ccccc2)c1 | -1% | i | 0% | 21µM* | 6% | -4
C/C(=N\Nc1ccc([N+](=O)[O-])cc1)c1cccc(N)c1 | -10% | i | 6% | ? | ? | -11
CCc1ccccc1N(C)S(=O)(=O)c1ccc(-c2cc(C)no2)s1 | 3% | ? | 17% | ? | 2.3µM* | 19
SMILES | S-ASM inh | KB-3-1 tox | SW480 rereplic | KB-V1 MDR tox | MCF10A rerep | Giardia kill
O=C(NCCOc1ccccc1)C(=O)NCC1CCCO1 (configuration not stated) | -3% | i | -6% | ? | 3% | 2
Cc1ccnc(NC(=O)c2ccc3c(c2)NC(=O)C(C)S3)c1 (configuration not stated) | 4% | 18µM* | 5% | i | 3% | -5
O=C(CCCCCN1C(=O)c2cccc3cccc(c23)C1=O)NC1CCS(=O)(=O)C1 (configuration not stated) | 5% | i | 18µM* | i | -2% | 4
Cc1ccc(C)c(N2CCN(C(=O)c3cc4sccc4n3C)CC2)c1 | -8% | ? | -3% | ? | ? | 1
O=C(Nc1ccnn1C1CCN(Cc2ccccc2F)CC1)C1CCCC1 | 0% | / | 15% | / | -1% | -27
CCCCCCc1cc2cc(C(=O)Nc3ccccc3OC)c(=O)oc2cc1O | i | ? | ? | ? | 0.65µM* | 8
CCOc1ccc(NC(=O)CN(c2ccc(CC)cc2)S(=O)(=O)c2c(C)noc2C)cc1 | / | i | / | i | / | /
CCCn1c2ccccc2c2nnc(SCc3[nH]c(=O)[nH]c3C(=O)CCCCC(=O)OCC)nc21 | -2% | i | ? | i | ? | 10
COC(=O)Cn1c(=NC(=O)c2nc3ccccc3s2)sc2cc(S(N)(=O)=O)ccc21 | / | ? | -12% | i | ? | -6
Cn1c(C(=O)N2CCCC(C(=O)NCCc3ccccc3)C2)cc2sccc21 (configuration not stated) | 0% | ? | -1% | ? | 1% | -3
O=C(N[C@H]1CCC(=O)N(CCSc2ccc(Br)cc2)CC1)OCc1ccccc1 | -6% | ? | 3% | 21µM*! | 4% | 14
O=C1Cc2c([nH]c3ccc(Br)cc23)-c2ccccc2N1 | -1% | ? | 26% | ? | 4.1µM* | 44
CC1(C(=O)NC2CCCCCC2)CCC(=O)N1Cc1ccc2c(c1)OCO2 (configuration not stated) | 2% | i | 20% | 21µM* | 1% | 41
COc1ccc(CNCC(O)(c2ccccc2)c2ccc(Cl)cc2)cc1 (configuration not stated) | -2% | ? | ? | 13µM* | 14% | 11
C=CCc1c(O)c(CC)cc2c(C)cc(=O)oc12 | i | i | 12µM* | i | 4% | -5
